Several values for one entry are separate records, joined by “and”; a condition that tells them apart may be missing. Identical values can stand only once. This is part of a sample that, as a whole, favours compounds with a hit. Of some 83,000 tested, about 20% had one in any assay.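 Each cell line was grown in a 96-well plate and treated with one concentration of compound for 48 hours. Values below 10 were considered active.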 Values without a mark were called inactive. Activity calls are given as the source filed them.
Key:
Assay in all cases: NCI-60 one-dose screen, 48 h (100 = growth as untreated, 0 = no growth, -100 = all killed)
Settings in all cases: 10 µM unless noted
SR leukemia = tested on: SR leukemia
RPMI-8226 leukemia = tested on: RPMI-8226 leukemia
OVCAR-8 ovarian = tested on: OVCAR-8 ovarian
OVCAR-5 ovarian = tested on: OVCAR-5 ovarian
OVCAR-4 ovarian = tested on: OVCAR-4 ovarian
SK-OV-3 ovarian = tested on: SK-OV-3 ovarian
IGROV1 ovarian = tested on: IGROV1 ovarian
OVCAR-3 ovarian = tested on: OVCAR-3 ovarian
HS 578T breast = tested on: HS 578T breast
NCI/ADR-RES ovarian = tested on: NCI/ADR-RES ovarian

| SMILES | growth (SR leukemia) | growth (RPMI-8226 leukemia) | growth (OVCAR-8 ovarian) | growth (OVCAR-5 ovarian) | growth (OVCAR-4 ovarian) | growth (SK-OV-3 ovarian) | growth (IGROV1 ovarian) | growth (OVCAR-3 ovarian) | growth (HS 578T breast) | growth (NCI/ADR-RES ovarian) |
| --- | --- | --- | --- | --- | --- | --- | --- | --- | --- | --- |
| Nc1nc(N)c2c(n1)NC(c1ccc(Cl)cc1)CC(c1cccc(Nc3ccncc3)c1)=N2 (stereo not given) | 8.66% (active) | 55.9% | 39% | 90.4% | 73.8% | 84.2% | 41.6% | 82.3% | 77.9% | 100% |
| CCN(c1cc(-c2ccc(CN3CCC(/C=C/S(=O)(=O)c4ccccc4)CC3)cc2)cc(C(=O)NCc2c(C)cc(C)[nH]c2=O)c1C)C1CCOCC1 | 17.9% | 19.2% | 75% | 90.3% | 73% | 86.2% | 53.7% | 77.3% | 62.2% | 73.7% |
| Oc1ccccc1C=Nc1ccc(N2CCN(c3ccccc3)CC2)cc1 | 98% | 91% | 96.9% | 109% | 91% | 64.6% | 103% | 100% | 105% | 92.6% |
| CCOC(=O)c1cc2c(n1Cc1cc(OC)cc(OC)c1Br)-c1nc(NC(C)=O)sc1CCC2 | 58.9% | 60.5% | 64.9% | 115% | 73.4% | 82.1% | 87.5% | 81.4% | 64.6% | 78.6% |
| CN(Cc1ccccc1)c1nc(Cl)c(C2CC(c3ccc(F)cc3)=NN2C=O)s1 (stereo not given) | 92.2% | 82.5% | 100% | 99.8% | 90.9% | 113% | 89.4% | 100% | 97.9% | 90.2% |
| COc1cc(-c2nn(-c3cccc(NC(=O)CCN4CCN(C)CC4)c3)cc2-c2ccncc2)ccc1Cl | -43.5% (active) | 4.86% (active) | 35.1% | 67.9% | 59.7% | 23.1% | 49.7% | 2.81% (active) | -0.227% (active) | 39.9% |
| C=CCN1C=CC(=O)[C@H](O[Si](C)(C)C(C)(C)C)[C@@H]1/C=C/c1ccccc1 | -25.6% [100 µM] (active) | -16% [100 µM] (active) | -47.1% [100 µM] (active) | -82.8% [100 µM] (active) | -84% [100 µM] (active) | -87.6% [100 µM] (active) | -56.3% [100 µM] (active) | -73.5% [100 µM] (active) | -24.1% [100 µM] (active) | -74.7% [100 µM] (active) |
| O=C(CCCCCCCCC(=O)N/N=C\c1ccccc1O)N/N=C\c1ccccc1O | 13.5% | 32.8% | 25.5% | 67.5% | 15.9% | 36.9% | 29.6% | 39.8% | 46.8% | 14.1% |
| Cc1ccc(-c2nc(C#N)c(S(=O)(=O)N(C)C)o2)cc1 | -10.1% (active) | 84.3% | 80.3% | 97.7% | 108% | 102% | 80.5% | 77% | 105% | 105% |
| Nn1c(-c2ccc(Cl)cc2)nc2c(-c3ccc(Cl)cc3)nc3ccc(Cl)cc3c2c1=O | -62.1% (active) | 30.1% | 11.6% | 68.7% | -78.1% (active) | 20.3% | 7.14% (active) | -81.5% (active) | -14.1% (active) | 52.4% |
| O=C(CC1(O)C(=O)Nc2ccc(Br)cc21)c1ccc(Cl)cc1 (stereo not given) | 103% | 96.7% | 96.6% | 124% | 97% | 88.3% | 93.2% | 102% | 91.7% | 104% |
| CN1CCCc2cc(/C=C3\SC(=S)N(C(Cc4ccc(O)cc4)C(=O)O)C3=O)ccc21 (stereo not given) | 105% | 95.8% | 99.2% | 101% | 98.2% | 107% | 102% | 95.5% | 102% | 100% |
| Nc1n[nH]c2cccc(C#Cc3cccc(NC(=O)c4ccc(N5CCOCC5)c(C(F)(F)F)c4)c3)c12 | 12.6% | -0.476% (active) | 10.7% | 8.26% (active) | 25.6% | 2.24% (active) | -39.1% (active) | 34.9% | -11.4% (active) | 14.4% |
| CC[C@H](C)[C@H](NC(=O)[C@H](CCCCN)NC(=O)[C@H](CCCCN)NC(=O)[C@@H](NC(=O)[C@@H](NC(=O)[C@@H](N)Cc1cnc[nH]1)[C@@H](C)CC)[C@@H](C)CC)C(=O)N[C@@H](CCCNC(=N)N)C(=O)N[C@H](C(=O)N[C@@H](Cc1c[nH]c2ccccc12)C(=O)N[C@@H](Cc1ccc(O)cc1)C(=O)N[C@@H](CCCNC(=N)N)C(=O)N[C@@H](CCCCN)C(=O)N[C@@H](C)C(=O)N[C@@H](Cc1c[nH]c2ccccc12)C(=O)N[C@@H](Cc1cnc[nH]1)C(=O)N[C@H](C(=O)N[C@@H](CC(C)C)C(=O)NCC(=O)N[C@@H](CCCCN)C(=O)N[C@H](C(N)=O)C(C)C)C(C)C)[C@@H](C)O | 71.9% | 56.1% | 33.7% | 48.4% | 77.9% | 35% | 39.2% | 44.9% | 11.6% | 34.8% |
| O=C(/C=C/c1ccc([N+](=O)[O-])cc1)c1ccccc1 | 7.6% (active) | 41.6% | 98.3% | 106% | 98.1% | 92.5% | 87.3% | 99.6% | 93.2% | 103% |
| COc1nc2ccc(C)cc2cc1/C=[N+](\[O-])c1ccccc1 | 39.9% | 69.1% | 95.3% | 92.6% | 83.7% | 79.9% | 75.2% | 96.6% | 91% | 81.1% |
| CC12CCC(C(=O)CC1=O)C2(C)C (stereo not given) | 122% and 93% | 101% and 94.2% | 103% and 99.5% | 101% and 106% | 101% | 104% and 105% | 110% and 104% | 105% and 106% | 108% and 120% | 111% and 103% |
| Nc1nc(Cl)nc2c1ncn2C1OC(CO)C(O)C1O (stereo not given) | 56.8% | 104% and 96.1% | 22.9% and 29.3% | 90% and 105% | 94.4% and 87% | 41.3% and 68.1% | 78.9% and 75.1% | 86.9% | 108% | 29.6% and 40.2% |
| CN(C)CC1(C)Cc2ccsc2C1O (stereo not given) | 102% and 83.2% | 106% and 98.8% | 110% and 105% | 101% and 105% | 113% and 100% | 109% and 104% | 123% and 110% | 127% and 105% | 129% | 106% and 103% |
| Cc1ccc(/C=C2\COc3ccc(O)c(O)c3C2=O)cc1 | 18% | -12.6% (active) | 4.95% (active) | -22.1% (active) | 15.7% | 50% | -37.4% (active) | -21.3% (active) | 20.5% | 3.13% (active) |
| CC(=O)N1N=C(c2ccc(Nc3nc(Nc4ccc(F)cc4)nc(Nc4ccc(F)cc4)n3)cc2)CC1c1ccccc1 (stereo not given) | 23.3% | 33.9% | 83% | 72.3% | 95.3% | 89.2% | 117% | 141% | 94.8% | 72.8% |
| COc1ccc(C2Nc3nc(SC)nc(N)c3N=C3c4ccccc4CCC32)cc1 (stereo not given) | 66% | 67.5% | 70.5% | 107% | 53.9% | 97% | 55.2% | 65.2% | 97.1% | 56.2% |
| COC1/C=C/OC2(C)Oc3c(C)c(O)c4c(O)c(c(C=NOC(c5ccccc5)c5ccccc5)c(O)c4c3C2=O)NC(=O)/C(C)=C/C=C/C(C)C(O)C(C)C(O)C(C)C(OC(C)=O)C1C (stereo not given) | -5.09% (active) | 3.28% (active) | 24.8% | 38.1% | 15.2% | -34% (active) | 29.8% | 11.9% | -5.16% (active) | 28.9% |
